Test results reported in PubChem BioAssay.
Values without a mark were called inactive. Activity calls are given as the source filed them. Cut-off read from the data, not from the text of the source, unless noted: active = inhibition above about 36%; inactive = the rest.

What was measured:
[1] = tested on: transactivating tegument protein VP16 (Human herpesvirus 1); assay: VP16 transactivation reporter inhibitors, counter-screen for SRC2 inhibitor project, cell-based, luminescence, single concentration (AID 652007); details: cell-based VP16 transactivation luciferase reporter, at 8.9 µM, active compounds read high
[2] = molecular target: Nuclear receptor coactivator 2 (Homo sapiens) (UniProt Q15596); assay: SRC2 coactivator transcriptional activity inhibitors, confirmation, cell-based, luminescence, HEK293, triplicate (AID 652008;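 active = mean inhibition above 46.5%, the solvent-only control mean plus 3 SD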;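 note: 0% = DMSO-treated cells and 100% = Gossypol at 36 µM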); details: HEK293 GAL4-SRC2 luciferase reporter, at 8.9 µM, active compounds read high
Chain of Nuclear receptor coactivator 2 (Homo sapiens) (Q15596 whole entry, looked up, the tested form may be a part): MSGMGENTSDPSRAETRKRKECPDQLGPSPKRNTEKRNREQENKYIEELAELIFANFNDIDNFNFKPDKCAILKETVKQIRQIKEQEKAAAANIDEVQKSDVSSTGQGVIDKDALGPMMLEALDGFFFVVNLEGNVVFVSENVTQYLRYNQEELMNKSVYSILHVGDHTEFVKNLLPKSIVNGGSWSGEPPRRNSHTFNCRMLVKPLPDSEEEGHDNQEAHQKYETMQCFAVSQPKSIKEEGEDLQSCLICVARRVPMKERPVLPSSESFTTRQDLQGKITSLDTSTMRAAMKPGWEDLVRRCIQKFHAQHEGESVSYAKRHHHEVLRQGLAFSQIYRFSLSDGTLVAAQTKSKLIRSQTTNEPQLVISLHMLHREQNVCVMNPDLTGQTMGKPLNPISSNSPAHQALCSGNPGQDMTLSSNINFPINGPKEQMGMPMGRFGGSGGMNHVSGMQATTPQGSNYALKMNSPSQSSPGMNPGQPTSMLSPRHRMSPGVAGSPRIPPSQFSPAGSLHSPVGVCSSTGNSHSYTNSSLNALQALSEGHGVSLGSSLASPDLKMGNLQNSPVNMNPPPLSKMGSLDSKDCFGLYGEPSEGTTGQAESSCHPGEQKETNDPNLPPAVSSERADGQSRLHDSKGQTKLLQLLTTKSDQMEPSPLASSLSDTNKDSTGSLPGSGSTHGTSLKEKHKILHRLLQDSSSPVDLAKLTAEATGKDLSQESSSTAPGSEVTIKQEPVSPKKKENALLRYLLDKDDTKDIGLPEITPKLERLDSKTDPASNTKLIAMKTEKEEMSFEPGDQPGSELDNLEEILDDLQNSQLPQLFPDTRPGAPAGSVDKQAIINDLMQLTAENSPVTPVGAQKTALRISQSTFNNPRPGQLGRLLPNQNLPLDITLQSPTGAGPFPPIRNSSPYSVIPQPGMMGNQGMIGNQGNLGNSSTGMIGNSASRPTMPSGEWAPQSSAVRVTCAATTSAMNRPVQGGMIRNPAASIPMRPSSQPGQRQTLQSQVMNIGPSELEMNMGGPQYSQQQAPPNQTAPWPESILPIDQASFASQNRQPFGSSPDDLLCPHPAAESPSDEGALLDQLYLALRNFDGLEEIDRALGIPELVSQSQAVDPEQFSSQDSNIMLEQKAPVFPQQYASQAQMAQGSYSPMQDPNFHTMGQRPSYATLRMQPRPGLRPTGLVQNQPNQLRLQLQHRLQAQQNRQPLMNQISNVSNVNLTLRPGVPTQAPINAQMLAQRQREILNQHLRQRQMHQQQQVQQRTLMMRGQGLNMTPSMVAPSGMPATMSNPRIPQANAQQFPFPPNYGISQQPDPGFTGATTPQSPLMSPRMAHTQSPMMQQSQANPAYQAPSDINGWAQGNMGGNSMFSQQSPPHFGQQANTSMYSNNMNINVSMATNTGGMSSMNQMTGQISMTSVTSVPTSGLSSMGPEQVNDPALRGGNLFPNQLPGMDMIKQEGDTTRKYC

Structure (SMILES) | inhibition [1] | inhibition [2]
Cc1cc(NC(=O)c2ccccc2)c(Cl)cc1N | 25.4% | 52.1% (active)
Cc1cccc(NC(=S)NNc2ncc(C(F)(F)F)cc2Cl)c1 | 24.3% | 11.6%
COc1ccc(CN2C[C@H](Cc3ccccc3)[C@@H](CC(=O)Nc3ccccc3)C2=O)cc1 | -10.9% | 1.81%
CCOc1ccc(NC(=S)NC(=O)/C=C/c2ccc(OC)cc2)c([N+](=O)[O-])c1 | -22.3% | -19.4%
Cc1ccc(N(C(=O)CCl)C(C(=O)NC2CCCCC2)c2cccnc2)cc1C (stereo not drawn) | 55.2% (active) | 61.7% (active)
O=C(Nc1ccc2nc3n(c(=O)c2c1)CCCCC3)c1c(F)ccc([N+](=O)[O-])c1F | 83% (active) | 75.5% (active)
CC(c1nccs1)N(C)C(=O)CCc1nnc(-c2ccc(-c3ccccc3)cc2)o1 (stereo not drawn) | -11% | 30.6%
CC(C)c1ccc(/C=C/C(=O)N2CCCCCC2)cc1 | -73.2% | -26%
C[C@@H]1C(c2ccc(F)cc2)=NN(c2ccccc2)[C@H]1C(=O)N1CCOC1=O | -11.2% | -21.5%
Nc1ccc(OC(=O)Nc2ccc(O)cc2)cc1 | 31.8% | 73.7% (active)
O=S(=O)(c1cccc2cnccc12)N1CCNCC1 | 5.01% | 48.1% (active)
CC(=O)Nc1cccc(-c2cc(NC(C)=O)c3ncc(-c4ccc(F)cc4)n3c2)c1 | 12% | 2.54%
O=C1N[C@@H](Cc2ccccc2)C(=O)N2[C@H]1CSCCS2(=O)=O | -5.16% | -25.1%
CCc1nnc(NC(=O)c2nc(S(=O)(=O)Cc3ccc(C)cc3)ncc2Cl)s1 | 48.1% (active) | 58.3% (active)
Cc1nc2scc(C)n2c(=O)c1S(=O)(=O)Nc1ccc(OC(F)(F)F)cc1 | -5.83% | 6.78%
COc1ccc(OC)c(NC(=O)CCCc2ccccc2)c1 | -5.12% | -20.9%
O=C(NCCCN1CCOCC1)c1ccc(CNS(=O)(=O)c2ccc(Br)cc2)cc1 | -18.4% | 19.1%

Structure (SMILES) | inhibition [1] | inhibition [2]
CC(C)C(=O)Nc1cccc2nsnc12 | -7.28% | 5.54%
Cc1oc(-c2cccc3ccccc23)nc1CN1CCN(c2ncnc3ccccc23)CC1 | -22.1% | 5.63%
CC(C)c1nc(N2CCOCC2)c(C#N)c2c1CCC2 | -15.7% | 4.3%
C(=N\Nc1nc2ccccc2s1)/c1ccccn1 | 49.5% (active) | 52.3% (active)
Cc1cc(=O)n2c3c(c4c(cc13)c(CN(C)C)cc(=O)n4C)OC2 | 2.33% | -129%
COc1ccc(S(=O)(=O)n2ccc(-c3ccc(OCCN(C)c4ccccn4)cc3)n2)cc1 | 3.56% | 30.2%
NC(=O)c1cc(C(=O)c2ccc(Cl)cc2Cl)c[nH]1 | -19.8% | 14.3%
COC(=O)C1Cc2ccccc2CN1C(=O)CCl (stereo not drawn) | 27.7% | 33.2%
O=C(O)C1(Nc2ccc(Br)cc2)CCCC1 | -19.4% | -11.7%
O=C(CCCN1C(=O)/C(=C/c2ccccc2Cl)SC1=S)Nc1cccnc1 | -29.3% | -4.66%
COc1cc2ncnc(NCc3ccc4c(c3)OCO4)c2cc1OC | 7.59% | -5.74%
Cc1cc(N)ccc1-n1nc2ccccc2n1 | -7.48% | 3.06%
O=C(CCCN1C(=O)/C(=C/c2ccc3c(c2)OCO3)SC1=S)Nc1ccc(C(=O)O)cc1 | 53.6% (active) | 36.2%
O=S(=O)(c1ccc(NC(=S)NCc2ccncc2)cc1)N1CCCCC1 | 15.6% | 0.63%
Cc1ccc(C(C)C)c(OCc2ccc(C(=O)N/N=C/c3ccc(C(=O)O)cc3)cc2)c1 | -13.2% | 41.4%
CC(C)=CCC[C@@]1(C(=O)O)[C@H]2CC=C(CO)[C@@H]1CC/C(C)=C/CC/C(C)=C/C2 | 14.6% | 17.2%
COC(=O)c1ccc(Sc2nnnn2-c2ccccc2)c([N+](=O)[O-])c1 | 20.1% | 48.2% (active)
